Rv3671c inh: Rv3671c (M. tuberculosis) protease inhibition; 0.048% of 320,000 active; inhibition, % at 5.96 µM; P9WHR9; AID 2606; in the data active means inhibition above about 38%;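 further: extracellular domain of Rv3671c used as enzyme; 0% = enzyme with DMSO and 100% = no enzyme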
Mtb betalactam: beta-lactam sensitization of Mtb H37Rv | M. tuberculosis H37Rv growth with meropenem, percent inhibition | 0.27% of 330,000 active | inhibition, % at 25 µM; call rule not given here;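 further: growth measured after seven days incubation then overnight dye step; 0% = bacteria only wells and 100% = bacteria with antibiotic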
Mtb FBA inh: inhibits M. tuberculosis FBA enzyme; inhibition, % at 1 µM; AID 588726; P9WQA3; 2.3% of 360,000 active; purified M. tuberculosis FBA, fluorescence read-out; in the data active means inhibition above about 27%;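 further: 0% = vehicle and 100% = reference inhibitor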
Target sequence (P9WQA3 whole entry, looked up): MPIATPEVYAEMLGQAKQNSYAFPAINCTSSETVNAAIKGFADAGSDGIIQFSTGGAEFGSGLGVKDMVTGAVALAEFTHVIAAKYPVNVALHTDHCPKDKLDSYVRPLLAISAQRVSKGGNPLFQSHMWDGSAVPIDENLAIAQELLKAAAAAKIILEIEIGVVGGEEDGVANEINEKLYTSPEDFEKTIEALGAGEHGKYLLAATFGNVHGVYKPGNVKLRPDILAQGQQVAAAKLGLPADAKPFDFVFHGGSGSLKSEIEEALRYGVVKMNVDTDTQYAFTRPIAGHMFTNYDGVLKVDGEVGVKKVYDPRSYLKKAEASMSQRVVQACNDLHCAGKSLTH
Mtb UGM inh: Mtb UDP-galactopyranose mutase inhibition; purified UGM, fluorescence polarization probe displacement; P9WIQ1; 0.06% of 320,000 active; inhibition, % at 10 µM; in the data active means inhibition above about 10%, passing the limit was not always enough; inconclusive means no clear call, values can overlap the other calls
GDH-TPI inh: inhibits GDH-TPI coupling enzymes, artifact for Mtb FBA screen | GDH-TPI coupled enzyme counterscreen, NADH absorbance | inhibition, % at 4.8 µM | 1.2% of 360,000 active; in the data active means inhibition above about 30%;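 further: 0% = DMSO wells and 100% = wells lacking the enzyme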
* hit, by the source's call; ? = inconclusive; . = no result given; + = active, no number. Shown are actives, neighbours in structure and some others; about 3.5% of the full set was active somewhere.

SMILES | Rv3671c inh | Mtb betalactam | Mtb FBA inh | Mtb UGM inh | GDH-TPI inh
O=C(N/N=C/c1cccnc1)c1cccc(N2CCCC2=O)c1 | 4.6 | -13.7 | -6.1 | 1.0 | -5.4
O=c1oc2cc(OCc3ccc([N+](=O)[O-])cc3)ccc2c2c1CCCC2 | -5.7 | 10.7 | 0.5 | -1.2 | -2.5
O=C(CN1C(=O)NC2(CCCC2)C1=O)Oc1ccc2ccc(=O)oc2c1 | 10.6 | 1.0 | . | -1.8 | 26.5
CCOC(=O)N1CCN(/C=C(\C#N)c2nc3ccccc3s2)CC1 | -14.8 | -15.1 | 1.4 | -0.3 | 34.6*
Nc1c(S(=O)(=O)c2cccs2)c2nc3ccccc3nc2n1CCc1ccccc1 | -22.4 | 74.0 | . | 1.1 | .
CN1CCc2c(sc3nc(SCC(=O)N4CCOCC4)n(-c4ccc(Cl)cc4)c(=O)c23)C1 | -8.5 | 2.2 | 24.6 | -1.9 | 50.9*
CCOC(=O)c1sc(=S)n(-c2ccccc2)c1C | -5.7 | -18.2 | 2.5 | -0.7 | 34.0*
CCc1cccc(C)c1NC(=O)CSc1nnc(C)o1 | -0.7 | 0.5 | -0.1 | -0.1 | 2.5
COc1cccc(C(N)=O)c1OC(=O)Cc1ccccc1F | -0.5 | 11.6 | 0.1 | -2.6 | -3.4
O=C(N/N=C/c1ccc(OCc2ccccc2)cc1)c1ccco1 | -8.0 | -1.8 | -3.9 | -0.4 | 13.0
CC/C(=N\NC(=O)c1ccccc1Cl)c1c(O)n(C2CCCCC2)c(=O)[nH]c1=O | 6.1 | -1.0 | -2.5 | -2.4 | 33.6*
COC(=O)/C=c1/s/c(=C(/C#N)C(=O)N2CCCCC2)n(-c2ccccc2)c1=O | -1.8 | -4.5 | -0.8 | 2.0 | 17.8
COC(=O)c1ccc(CNC(=O)c2ccc(OCC(=O)N3CCOCC3)c(OC)c2)cc1 | 0.2 | -2.1 | 3.1 | 1.2 | -10.0
CCOC(=O)c1c(C)[nH]c(C)c1S(=O)(=O)NCc1cc(C)ccc1C | -0.4 | -1.9 | -1.3 | -1.8 | 3.1
Cc1cc(C(=O)COc2cccc3cccnc23)c(C)n1C | -2.9 | 14.9 | 2.3 | 16.3* | 7.9
Cc1nc(SCC(=O)N2CCCC2=O)nc(C)c1C | 0.6 | -6.4 | -1.1 | -1.6 | 11.7
Cn1ccc2c(-c3ccc4c(c3)OCCO4)cc3c(c21)C1CCC3C1 (stereo not drawn) | . | . | 1.0 | . | .
S=C(NC1CCCC1)N1CCN(C/C=C/c2ccccc2)CC1 | -4.9 | -4.1 | 2.6 | -1.0 | 8.9
COc1ccc(CCNC(=O)CCC(=O)Nc2ccccc2[N+](=O)[O-])cc1OC | 0.6 | -4.1 | -3.8 | 0.4 | 0.5
COc1cc(OC)c2c(=O)c(OC)c(-c3ccc(OC)c(OC)c3)oc2c1 | -5.2 | -7.6 | 102.7* | -1.0 | 22.2
NC(=S)NN=Cc1ccc(-c2ccc(S(=O)(=O)Nc3ncccn3)cc2)o1 | 10.3 | -2.2 | 20.2 | . | 32.6*
CCCCc1cc(=O)oc2cc(C)cc(OCC(=O)Nc3cccnc3)c12 | -22.2 | -1.6 | 19.0 | -0.4 | 11.1
CC1Cc2cc(/C=C3/SC(=S)NC3=O)ccc2O1 (stereo not drawn) | 7.7 | 10.3 | -8.5 | 0.2 | 36.5*
O=C1OC(c2ccc(Br)cc2)=N/C1=C\N1CC2CC(C1)c1cccc(=O)n1C2 (stereo not drawn) | 4.7 | -5.2 | -3.9 | -0.9 | 55.8*
COc1cc(N/C=C(\C(C)=O)c2ccccc2)cc(OC)c1 | -1.4 | 44.9 | -3.0 | -3.2 | 43.7*
SMILES | Rv3671c inh | Mtb betalactam | Mtb FBA inh | Mtb UGM inh | GDH-TPI inh
COCCn1c(C)cc2c(c1=O)C(c1ccco1)C(C#N)=C(N)O2 (stereo not drawn) | -7.0 | -3.1 | 49.3* | -0.1 | 5.6
CC(NC(=O)/C(C#N)=C/c1ccco1)c1ccccc1 (stereo not drawn) | 2.2 | -6.3 | -0.9 | 0.7 | 52.5*
CCc1cc(=O)oc2c(CNCc3c(F)cccc3Cl)c(O)ccc12 | -6.6 | 1.3 | + | -2.3 | 11.2
O=C1C(Cl)=C(N2CCCC2)C(=O)N1c1ccc(F)cc1 | 1.0 | 13.5 | -1.6 | -0.5 | 6.8
CN1/C(=C/C=N/n2cnnc2)C(C)(C)c2ccccc21 | -11.8 | 1.4 | 3.5 | -2.1 | 45.1*
CC(C)n1c(=N)c(C(=O)NCCc2ccccc2)cc2c(=O)n3ccccc3nc21 | 2.5 | -5.4 | + | 1.9 | 12.1
Cn1nc(C(=O)Nc2cc(Cl)ccc2N2CCCC2)c2ccccc2c1=O | -13.1 | 3.2 | 0.0 | 17.0* | 4.5
CCc1ccc(N=C2NC(=O)/C(=C/c3cc(OC)c(OC)c(OC)c3)S2)cc1 | -31.2 | 1.6 | 0.6 | 2.7 | 30.4
CCCCN1C(=O)C(CC(=O)NCc2cccs2)CC(C(=O)N(C(C)C)C(C)C)=C1C (stereo not drawn) | . | . | -1.4 | . | 2.4
CC(C)CN(C(=O)c1ccc(N2CCCC2=O)cc1)c1c(N)n(Cc2ccccc2)c(=O)[nH]c1=O | -13.5 | -1.1 | 2.2 | 3.9 | 1.8
CC(/C=C1\SC(=O)N(CC(=O)Nc2cccc(O)c2)C1=O)=C\c1ccccc1 | -78.2 | -11.3 | 1.9 | -1.6 | 32.9*
CN(C)/C=C1/C=C(c2ccccc2)OC1=O | -2.2 | 20.0 | 1.5 | 2.5 | 33.3*
CCOC(=O)CSC1=Nc2ccccc2C2=NC(CC(=O)NCc3cccs3)C(=O)N12 (stereo not drawn) | -1.4 | -2.5 | 4.5 | 3.9 | 9.1
CN(C)N1C(N)=C(C#N)C(c2ccccc2F)C2=C1CC(C)(C)CC2=O (stereo not drawn) | 4.0 | -5.3 | 0.9 | -1.0 | 15.4
CCN(CC)C1=CC(=[N+]2CCCC2)CC(C)(C)C1 | -2.1 | -3.6 | -4.5 | 1.0 | 43.0*
CN1CCc2c(sc3nc(SCC(=O)NCc4ccco4)n(-c4ccccc4)c(=O)c23)C1 | 3.5 | 7.7 | 25.6 | -0.3 | 23.6
CN(CCOC(=O)CN1C(=O)c2ccccc2C1=O)C1=NS(=O)(=O)c2ccccc21 | 0.4 | 3.9 | . | -2.1 | .
CC(C)(C)c1ccc(NC(=O)Nc2ccc(F)cc2)cc1 | -10.4 | 3.6 | 1.8 | 2.5 | 2.5
CCOC(=O)C1CCN(C(=O)c2sccc2Cl)CC1 | -6.8 | 0.9 | + | 0.6 | 2.9
CC1(C)CC(=O)C(C=Nc2cccnc2/N=C/C2=C(O)CC(C)(C)CC2=O)=C(O)C1 | -16.9 | -4.7 | 6.5 | -3.4 | 18.9
NC(=O)CC(NC(=O)Cc1cccc2ccccc12)c1ccc(N2CCC(N3CCCC3)CC2)c([N+](=O)[O-])c1 (stereo not drawn) | -6.6 | -8.0 | 4.9 | 1.8 | 8.5
C=CCOc1ccc(/C=C/C(=O)OCC(=O)Nc2c(C)n(C)n(-c3ccccc3)c2=O)cc1 | 4.5 | -4.2 | -5.1 | 2.5 | 9.3
COc1ccc(/C=N/NC(=O)c2cc(C)oc2C)cc1OCc1ccccc1 | -14.7 | -0.3 | -1.2 | 1.8 | 32.4*
CN(C)c1ccc(/C=N/NC(=O)CCCO)cc1 | -3.4 | -0.8 | 19.7 | -0.5 | 22.1
Cn1ncnc1SCc1cn2cccnc2n1 | -2.2 | 0.4 | 130.1* | -3.2 | 8.3
C/C(=N/Nc1ccccc1C(=O)O)c1cccs1 | 5.7 | 1.3 | -3.2 | -2.2 | 33.2*
COCCCNC(=S)N1CCN(S(=O)(=O)c2ccc(OC)cc2)CC1 | 5.8 | -3.1 | -3.5 | 0.7 | -14.4
COc1cc(/C=N/N(C)C)cc(Br)c1O | -15.2 | -8.0 | 2.5 | 1.6 | 32.3*
CS(=O)(=O)Nc1ccc(C2=NN(C(=O)C3CCCCC3)C(c3cccs3)C2)cc1 (stereo not drawn) | 4.8 | 21.0 | + | 0.5 | 11.5

Screens from PubChem BioAssay.
